This is part of a sample that, as a whole, favours compounds with a hit. Of some 83,000 tested, about 20% had one in any assay.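 For each line, cells grew in 96-well plates with the test compound present at a single concentration for 48 hours.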 Values without a mark were called inactive. The source made the active and inactive calls.

The assay has as its system MOLT-4 leukemia. Kind of assay: NCI-60 one-dose screen, 48 h (100 = growth as untreated, 0 = no growth, -100 = all killed). Conditions: 10 µM. As for the experimental part: Growth inhibition of the MOLT-4 human tumor cell line is measured as a screen for anti-cancer activity. Cells are grown in 96 well plates and exposed to the test compound for 48 hours. Compounds are tested at a single concentration, which is 10^-5 M for most compounds. The reported endpoint is percent growth (GI% or GIPRCNT), where numbers from 0 - 100% represent growth inhibition, and numbers from -100% - 0 represent cell death. For example, a value of 40 represents 60% growth inhibition. A value of 0 means no net growth occurred over the course of the experiment. A value of -40 indicates 40% of cells at the beginning of the experiment died by the end of the experiment. A value of -100 means all cells are dead at the end of the experiment.
NCI-60 Human Tumor Cell Lines Screen was performed using the standard one-dose NCI protocol, which is described in more detail at https://dtp.cancer.gov/discovery_development/nci-60/default.htm.
Compounds with GIPRCNT values below 10 were considered active. Activity score was based on GIPRCNT using the following formula: […]
Score is 0 for GIPRCNT values of 100 or above, 50 for GIPRCNT values of 0, and 100 for GIPRCNT values of -100.
As for `O=C(NC1CCN(Cc2ccccc2)CC1)c1cc(-c2ccncc2)nc2ccc(Cl)cc12`, the growth is 7.58% (active). Next, `COc1cc(Cl)cc(-c2nn(-c3cccc(NC(=O)Nc4cccc(C(F)(F)F)c4)c3)cc2-c2ccncc2)c1`: -9.16% (active); `COc1ccc2nc(C)cc(Nc3ccc(Cl)cc3)c2c1`: 110%; `CCCCCCCCCCCCCC[n+]1ccccc1`: -51.9% (active). Next, `CCOC(=O)c1sc(NC(=O)c2cc(OC)c(OC)c(OC)c2)nc1C`: 87.6%; `COc1cccc2c1C(=O)c1c(O)c3c(c(O)c1C2=O)C[C@@](O)(C(=O)COC(=O)c1cccnc1)C[C@@H]3OC1CC(N)C(O)C(C)O1` (stereo not given in full): -24.8% (active); `N/C(=N\O)c1cn(C2OC(CO)C(O)C2O)c2ncnc(N)c12` (stereo not given): -27.7% (active). Next, `CNCCCNCCCN1C(=O)c2ccc3c4c(ccc(c24)C1=O)C(=O)N(CCCNCc1ccccc1OC)C3=O`: -23.8% (active). `Cc1ccc(NS(=O)(=O)c2ccccc2)c(NS(=O)(=O)c2ccccc2)c1`: the growth is 105%. Next, `C#CCNCCCN1C(=O)c2ccc3c4c(ccc(c24)C1=O)C(=O)N(CCCNCC#C)C3=O`: -13.1% (active); `Fc1ccc(Nc2ccnc(N3CCN(c4ccnc5cc(Cl)ccc45)CC3)n2)cc1`: 13%; `COc1ccc(-c2nnc(COc3ccc(NC(=O)Nc4ccccc4)cc3F)o2)cc1`: 58.7%.

With `FC(F)(F)c1ccc(-c2cnc(Br)nc2NC2CCCCCC2)cc1`, the growth is 57%. Then `Nc1c(C(=O)NC2CCCCC2)sc2nc3c(cc12)C(=O)CCC3`, with 90.2%.

Regarding `COc1ccc(C2CC(c3ccc(-c4ccccc4)cc3)=NN2c2ccc(S(N)(=O)=O)cc2)cc1` (stereo not given), the growth was 54.8%. As for `O=[N+]([O-])c1ccc(Br)o1`, the growth is 106%. Next, `CC(Oc1ccc(Cl)cc1)c1ccccc1` (stereo not given): 87.3%; `COc1cc2ccnc(C=O)c2cc1OC`: 29.7%. For `COC1OC2COC(c3ccccc3)OC2C(=O)C1NC(=O)c1ccccc1` (stereo not given), the growth is 110%. Then `O=C(Nc1cccc(C(F)(F)F)c1)C(Cl)Cl`, with 98.4%. Next, `COc1ccc(-c2[nH]ncc2-c2cc(OC)c(OC)c(OC)c2)cc1`: -6.22% (active); `O=C(NCCc1nccs1)c1cnc2c(S)cccc2c1`: 15.1%. Next, `Fc1cc(-c2ncc(-c3cc(F)c(F)c(F)c3)c(NC3CCCCCC3)n2)cc(F)c1F`: 102%; `Cc1nc2scc(-c3ccc(Cl)cc3)n2c(=O)c1CCN1CCOCC1`: 78.1%; `CCCCCCCCCCSC(=N)N` (tested in a mixture with another compound): 43.9%. On to `O=C(O)CNS(=O)(=O)c1ccc(OCCOc2ccc(S(=O)(=O)NCC(=O)O)cc2)cc1`, for which the growth is 106%. Then `CCCc1ccnc(NS(=O)(=O)c2ccc(N)cc2)n1`, with 81.9%. Then `COc1ccc2oc(=O)cc(C(c3ccc[nH]3)c3ccc[nH]3)c2c1`, with 6.26% (active); and `CCc1ccc(Nc2cc(C)nc3nc(C)nn23)cc1`, with -20.7% (active); and `CCCCCCCCCCCC(=O)NCCCN(C)C`, with 88.9%. Then `O=C1/C(=C/c2ccc(O)cc2O)N=C2SCCCN12`, with 93.8%; and `COc1ccc(-c2cc(/C=C3\C(=O)Nc4cc(Cl)ccc43)[nH]n2)cc1OC`, with 75%; and `O=C1/C(=C/c2cccs2)CCC/C1=C\c1cccs1`, with 89.1%. `COc1cc(CSc2nc3ccc(C)cc3c(=O)n2-c2ccccc2)cc(OC)c1OC`: the growth is 21.8%. Next, `Nc1ccccc1NC(=O)CCCCCCC(=O)Nc1ccc2c(c1)/C(=C/c1ccc[nH]1)C(=O)N2`: 9.11% (active); `CCN(CC)CC(O)Cc1ccc(OC)cc1` (stereo not given): 95.7%.

In the case of `CC1(C)CNC(=O)N1`, the growth was 101%. Next, `Nc1ccc2c(c1)Cc1cc(N)c(Cl)cc1-2`: 90%; `COc1cc(C(=O)n2nc(N)c3c(C)cc(C)nc32)cc(OC)c1OC`: 36%. Next, `C=CCc1cc(Nc2c3ccc(Cl)cc3nc3ccc(OC)cc23)cc(CN(CC)CC)c1O`: -20.3% (active).

Source of the values: PubChem BioAssay (NCI).
